The record followed here is a collection of fitness landscapes (doi:10.1126/science.1257360).

The labels stand for the following.
B1: PhoQ; a variant is named by its letters at X, in order, P23837 (parent)
chain: MKKLLRLFFPLSLRVRFLLATAAVVLVLSLAYGMVALIGYSVSFDKTTFRLLRGESNLFYTLAKWENNKLHVELPENIDKQSPTMTLIYDENGQLLWAQRDVPWLMKMIQPDWLKSNGFHEIEADVNDTSLLLSGDHSIQQQLQEVREDDDDAEMTHSVAVNVYPATSRMPKLTIVVVDTIPVELKSSYMVWSWFIYVLSANLLLVIPLLWVAAWWSLRPIEALAKEVRELEEHNRELLNPATTRELTSLVRNLNRLLKSERERYDKYRTTLTDLTHSLKTPLXXLQXXLRSLRSEKMSVSDAEPVMLEQISRISQQIGYYLHRASMRGGTLLSRELHPVAPLLDNLTSALNKVYQRKGVNISLDISPEISFVGEQNDFVEVMGNVLDNACKYCLEFVEISARQTDEHLYIVVEDDGPGIPLSKREVIFDRGQRVDTLRPGQGVGLAVAREITEQYEGKIVAGESMLGGARMEVIFGRQHSAPKDE

The full ranking holds about 140,000 sequences; the median of “enrichment ratio after two sorts for PhoP signalling” is about 0, and the highest 2% start at about 11. The full list was thinned out, with the highest values kept by preference. A value given as a limit tells only on which side of the number the result lay.

Variants of B1 are the subject of the assay. The assay is described as follows: enrichment ratio after two sorts for PhoP signalling (ratio (wild type AVST 3.29)); higher = more functional. Particulars: with PhoP (E. coli).
As to WIWQ, the enrichment ratio was at most 0.25.

As for QFWQ, the enrichment ratio was at most 0.25.

As to KSWQ, the enrichment ratio was at most 0.25.

For the variant RTWQ, the enrichment ratio was at most 0.25.

In the case of QDWQ, the enrichment ratio is at most 0.25.

As to MFWQ, the enrichment ratio was at most 0.25.

On to MLWQ, for which the enrichment ratio was at most 0.25.

Turning to MSWQ, the enrichment ratio was found to be 14.5.

In the case of MCWQ, the enrichment ratio was at most 0.25.

In the case of SRES, the enrichment ratio is at most 0.25.

PTVM: the enrichment ratio was at most 0.25.

For the variant GKLF, the enrichment ratio is at most 0.25.

Consider IMPS, for which the enrichment ratio was at most 0.25.

Turning to KGLY, the enrichment ratio is at most 0.25.

With FVII, the enrichment ratio is at most 0.25.

Consider VELP, for which the enrichment ratio was at most 0.25.

Regarding RMVC, the enrichment ratio was at most 0.25.

In the case of DREF, the enrichment ratio is at most 0.25.

For PGRT, the enrichment ratio was at most 0.25.

QLWQ: the enrichment ratio is 11.9.

With MMWQ, the enrichment ratio is at most 0.25.

On to MHWQ, for which the enrichment ratio was at most 0.25.

Take MGWQ: the enrichment ratio was 24.5.

On to TPWQ, for which the enrichment ratio was at most 0.25.

Turning to MRWQ, the enrichment ratio is at most 0.25.

With NVWQ, the enrichment ratio is at most 0.25.

On to MIWQ, for which the enrichment ratio turned out to be 24.2.

For MGGG, the enrichment ratio is at most 0.25.

As for REHV, the enrichment ratio was at most 0.25.

Take INFD: the enrichment ratio is at most 0.25.

As to HGVS, the enrichment ratio is at most 0.25.

For the variant ASCV, the enrichment ratio was found to be 18.9.

ASTW: the enrichment ratio is at most 0.25.

In the case of ASCA, the enrichment ratio stood at 13.5.

ASIE: the enrichment ratio came to 0.421.

On to ASCQ, for which the enrichment ratio came to 4.02.

As to KSCK, the enrichment ratio was at most 0.25.

As for ASCK, the enrichment ratio was 22.8.

For ASCP, the enrichment ratio is at most 0.25.

Regarding ASIV, the enrichment ratio came out at 11.4.

ASNM: the enrichment ratio was 5.71.

For the variant ASIS, the enrichment ratio amounted to 7.49.

In the case of ASQV, the enrichment ratio turned out to be 1.45.

For the variant DLCQ, the enrichment ratio was at most 0.25.

Take APTW: the enrichment ratio was at most 0.25.

In the case of NWDH, the enrichment ratio is at most 0.25.

As to QMYQ, the enrichment ratio was 7.96.

With QHMS, the enrichment ratio is at most 0.25.

Turning to VRTV, the enrichment ratio is at most 0.25.

On to ASCG, for which the enrichment ratio came out at 18.9.

With AITV, the enrichment ratio worked out at 6.12.

In the case of AHTV, the enrichment ratio was at most 0.25.

As for ASGG, the enrichment ratio was 4.75.

ASFG: the enrichment ratio stood at 1.66.

Consider ADIN, for which the enrichment ratio was at most 0.25.

For the variant YTIN, the enrichment ratio is at most 0.25.

Turning to ATIN, the enrichment ratio was found to be 11.9.

With ASDV, the enrichment ratio is at most 0.25.

Turning to ANTV, the enrichment ratio was 16.3.

As for ASTV, the enrichment ratio was found to be 12.1.

HSQP: the enrichment ratio was at most 0.25.

Take RWHM: the enrichment ratio is at most 0.25.

As for HETV, the enrichment ratio was 4.78.

Consider RMYW, for which the enrichment ratio is at most 0.25.

With EHNH, the enrichment ratio is at most 0.25.

With VGEA, the enrichment ratio was at most 0.25.

As for SAAE, the enrichment ratio is at most 0.25.

Consider RITI, for which the enrichment ratio was at most 0.25.

For the variant GKRA, the enrichment ratio was at most 0.25.

ASIA: the enrichment ratio stood at 13.9.

As for TSIA, the enrichment ratio worked out at 2.99.

As to ASNK, the enrichment ratio is at most 0.25.

As for ASCM, the enrichment ratio came out at 11.6.

For ASIM, the enrichment ratio is 14.6.

Turning to ASIN, the enrichment ratio came out at 12.

Turning to KSIA, the enrichment ratio is at most 0.25.

Take KSIN: the enrichment ratio was at most 0.25.

As for ASVN, the enrichment ratio was 7.54.

For VRCM, the enrichment ratio is at most 0.25.

As to ASIR, the enrichment ratio amounted to 0.563.

For PHTE, the enrichment ratio was at most 0.25.

Take IMWY: the enrichment ratio was at most 0.25.

Take TLSA: the enrichment ratio is 7.98.

Turning to KLEH, the enrichment ratio is at most 0.25.

Consider ISEL, for which the enrichment ratio is at most 0.25.

For the variant VMQA, the enrichment ratio is at most 0.25.

GMPK: the enrichment ratio is at most 0.25.

Take AWTV: the enrichment ratio is at most 0.25.

TNTV: the enrichment ratio worked out at 10.2.

As to ASTC, the enrichment ratio came to 5.39.

As to ASRC, the enrichment ratio was at most 0.25.

With MLTV, the enrichment ratio was at most 0.25.

Consider AMTV, for which the enrichment ratio is 9.95.

Take ASIC: the enrichment ratio amounted to 12.1.

On to AVTV, for which the enrichment ratio is 12.1.

Turning to ASAV, the enrichment ratio is 11.5.

In the case of ASWV, the enrichment ratio was at most 0.25.

For ASAE, the enrichment ratio came to 5.56.

Take MNTV: the enrichment ratio was 12.2.

As to DPKY, the enrichment ratio was at most 0.25.

In the case of MCMW, the enrichment ratio is at most 0.25.

On to PTRL, for which the enrichment ratio was at most 0.25.

Turning to ETSM, the enrichment ratio was at most 0.25.

For LHSW, the enrichment ratio was at most 0.25.

As to ASCE, the enrichment ratio was 4.22.

For the variant ASCS, the enrichment ratio is 4.46.

ASCC: the enrichment ratio is 18.2.

ASIT: the enrichment ratio is 9.21.

For the variant ASFH, the enrichment ratio is at most 0.25.

In the case of VRCC, the enrichment ratio is at most 0.25.

With ASIL, the enrichment ratio worked out at 19.5.

With ASII, the enrichment ratio amounted to 12.7.

On to ASWN, for which the enrichment ratio is at most 0.25.

Take ASWL: the enrichment ratio was 5.05.

Consider ASCI, for which the enrichment ratio turned out to be 19.9.

Consider ASIQ, for which the enrichment ratio is 5.62.

Turning to DFLG, the enrichment ratio is at most 0.25.

For the variant RMGP, the enrichment ratio was at most 0.25.

Turning to MITD, the enrichment ratio is at most 0.25.

Take PINH: the enrichment ratio is at most 0.25.

On to EKTC, for which the enrichment ratio was at most 0.25.

On to QEPD, for which the enrichment ratio is at most 0.25.

Take ERFK: the enrichment ratio is at most 0.25.

For the variant LKWG, the enrichment ratio is at most 0.25.

Take TNVF: the enrichment ratio is at most 0.25.

For the variant ASPL, the enrichment ratio was determined as 1.12.

Consider ASCL, for which the enrichment ratio is 20.8.

As for TARQ, the enrichment ratio is at most 0.25.

With HHQY, the enrichment ratio is at most 0.25.

On to SPST, for which the enrichment ratio is at most 0.25.

For SSST, the enrichment ratio was determined as 12.7.

For the variant NSST, the enrichment ratio was at most 0.25.

Take KSST: the enrichment ratio is at most 0.25.

On to TSST, for which the enrichment ratio was 15.

As to SLST, the enrichment ratio is 2.81.

On to QMYK, for which the enrichment ratio is at most 0.25.

Consider QIPN, for which the enrichment ratio was at most 0.25.

With FCES, the enrichment ratio is at most 0.25.

Consider VVSR, for which the enrichment ratio is at most 0.25.

As to KAWV, the enrichment ratio was at most 0.25.

FFWV: the enrichment ratio is at most 0.25.

As for QSAE, the enrichment ratio is at most 0.25.

Take KSYV: the enrichment ratio is at most 0.25.

Turning to FSWV, the enrichment ratio is at most 0.25.

For the variant QEYV, the enrichment ratio was at most 0.25.

Regarding QSAV, the enrichment ratio was 12.1.

With QAWV, the enrichment ratio came to 20.2.

Take NAWV: the enrichment ratio is at most 0.25.

As for QGWV, the enrichment ratio came to 18.5.

For QSYV, the enrichment ratio is 14.9.

As to FSAV, the enrichment ratio turned out to be 0.409.

For the variant TGVE, the enrichment ratio was at most 0.25.

For the variant HYPL, the enrichment ratio is at most 0.25.
